Bioassay records: PubChem BioAssay, National Center for Advancing Translational Sciences (NCATS)
Most compounds without a hit are left out; they make up all but 6.6% or so of the library.
KB-V1 cytotox – qHTS assay for MDR1-selective chemotherapeutics: Primary screen using the drug-selected MDR subline cells KB-V1. KB-V1 MDR cells viability, CellTiter-Glo, 72 h. Potency, µM (series often up to 46.1 µM), most hits filed as cytotoxic. AID 1347076, 2019. 3.4% of 400,000 active; further: on the % scale 0 is the no-effect control and ±100 the full control effect; nearly all actives have a fitted effect of over 60% in size
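In this primary screen, KB-V1 cells overexpressing P-gp are incubated with library compounds (lowest to highest concentration) for 72 h at 37 degrees C before a luminescent ATP viability read.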
TGFb SMAD3 inh – qHTS for Inhibitors of TGF-b; Potency, µM (titrated, usually from 46.1 µM), for inactives: top-dose activity, negative = inhibition, most hits filed as inhibitors; HepG2 CAGA-GFP TGF-b/SMAD3 reporter, GFP fluorescence, 18 h; TGF-beta stimulated, 500 pg/mL final; AID 588855, 2011; 1.2% of 410,000 active; further: on the % scale 0 is the no-effect control and ±100 the full control effect; nearly all actives have a fitted effect of over 65% in size
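Smad-responsive CAGA-GFP expression was quantified in HEPG2 cells exposed to compounds and 500 pg/mL final TGF-beta for 18 h at 37 degrees C; unstimulated wells defined full inhibition.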
KB-3-1 tox – qHTS assay for MDR1-selective chemotherapeutics: Primary screen using the parental adenocarcinoma cell KB-3-1; KB-3-1 viability, CellTiter-Glo ATP luminescence, 72 h; Potency, µM (doses to about 46.1 µM), most hits filed as cytotoxic; 1.4% of 400,000 active; AID 1347075, 2019; further: on the % scale 0 is the no-effect control and ±100 the full control effect; nearly all actives have a fitted effect of over 60% in size
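72 h, 37 °C compound treatment of KB-3-1 parental cells; CellTiter-Glo added, 10 min, luminescence read. Data corrected against DMSO-only plates and normalized before curve fitting.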
HepG2 tox – qHTS for Inhibitors of TGF-b: Cytotox Counterscreen | HepG2 CAGA-GFP viability, ATP luminescence, 18 h | Potency, µM (doses to about 46.1 µM), inactives show at the highest dose activity change, negative = cytotoxicity, actives largely listed as cytotoxic | 0.76% of 410,000 active | AID 588856, 2011
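CellTiter-Glo luminescence gave cytotoxicity after 18 hours at 37 degrees C. The cells were HepG2 CAGA-GFP in 1% FBS DMEM, stimulated with 500 pg/mL TGF-beta after compound addition. %Activity was normalised to no-cell wells (complete cell-killing) and DMSO (no toxicity), and curves were fitted and classified.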
HT1080NT lethal – qHTS for induction of synthetic lethality in tumor cells producing 2HG: qHTS for the HT-1080-NT fibrosarcoma cell line. HT-1080-NT fibrosarcoma viability, CellTiter-Glo ATP luminescence, 48 h. 1.6% of 360,000 active. Potency, µM (highest dose often 46.1 µM), without a hit: at the highest dose activity, negative = less viability, usual class: cytotoxic. AID 686970, 2013;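 further: NT is the 2HG producing partner of a matched IDH1 knockdown line; 0% = DMSO-treated cells and -100% = media-only wells without cells; nearly all actives have a fitted effect of over 55% in size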
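Viability of the 2HG-overproducing fibrosarcoma line after 48 hours of compound exposure at 37 degrees C was determined by luminescence with CellTiter-Glo, and concentration-effect curves were then fitted and categorized.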
HT1080 IDH1KD tx – qHTS for induction of synthetic lethality in tumor cells producing 2HG: qHTS for the HT-1080-IDH1KD cell line; HT-1080 IDH1 knockdown viability, ATP luminescence, 48 h; Potency, µM (highest dose often 46.1 µM), for inactives: at the top dose activity, negative = toxicity, usual class: cytotoxic; 2% of 360,000 active; AID 686971, 2013;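 further: 0% = DMSO wells and -100% = cell-free medium wells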
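Cytotoxicity counter-line: IDH1KD HT-1080, 48 h, CellTiter-Glo. Curves classed by r2, magnitude and activity.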
Numbers without * were called inactive; i = inactive; u = inconclusive; x = not tested or not shown; [ ] = another dose, or the depositor's remark. The call rests on the fitted dose curve; in most records, active means well fitted curve in the direction sought with a large enough effect; inconclusive means small, poorly fitted or top-dose-only effect, or another doubt; inactive means no such curve, though single readings can be large; an effect the other way counts as inactive or inconclusive. Potency means the concentration at half of the fitted maximal effect.

SMILES | KB-V1 cytotox | TGFb SMAD3 inh | KB-3-1 tox | HepG2 tox | HT1080NT lethal | HT1080 IDH1KD tx
O=c1c2ccccc2nc(/C=C\c2ccc(F)cc2)n1-c1ccccc1F | i | -2% | u | 8% | x | x
CN1CC=C2C(C#N)=C(N)C(C#N)(C#N)C(c3ccncc3)C2C1 (stereo unspecified) | u | 24% | i | -17% | 2% | 11%
O=C1C=CC2C3C(=O)N(c4ccccc4)C(=O)C3C1N2Cc1ccccc1 (stereo unspecified) | 18µM* | 2.8µM* | u | 13µM* | u | 10µM*
COC(=O)C(NC(C)=O)(Nc1nc2c(C)cc(C)cc2s1)C(F)(F)F (stereo unspecified) | u | -9% | u | -16% | 16µM* | 13µM*
COc1ccc(CN2CCN(C(=O)COc3ccc4ccccc4c3)CC2)c(OC)c1 | i | -29% | u | -16% | u | u
COc1ccc(NP(=O)(Oc2ccc(Cl)cc2)Oc2ccc(Cl)cc2)cc1OC | u | 20µM* | i | -47% | u | u
COc1ccc(S(=O)(=O)Nc2cc([N+](=O)[O-])ccc2OC)cc1 | 18µM* | -25% | u | 3% | 13µM* | 16µM*
Cc1cccc(N2C(=O)NC(=O)/C(=C\C=C\c3ccco3)C2=O)c1 | i | 8.9µM* | u | -38% | u | u
CCOP(=O)(OCC)c1nc(-c2ccc(F)cc2)oc1NCc1ccccc1 | i | -5% | i | -7% | u | -8%
Cc1sc2c(c1C)C(c1cccs1)=NCC(=O)N2CC(=O)NCc1cccs1 | u | 0% | i | 3% | 5% | -6%
COc1ccc(C(=O)Oc2cccc3cccnc23)cc1S(=O)(=O)N1CCOCC1 | i | 13µM* | i | 13µM* | -11% | u
C=C1C(=O)[C@@]23C[C@H]4[C@@H]5[C@@]6(C)CCC[C@@]57[C@@H]2[C@@H](O)[C@@H]1C[C@H]3[C@H]7N4C6 | i | 13µM* | u | -48% | u | u
CCc1cccc(NC(=O)CN2C(=O)CN=C(c3ccccc3F)c3cc(Cl)ccc32)c1 | x | 13µM* | x | -55% | x | x
OCC1OC(O)CC(O)C1O (stereo unspecified) | i | 12% | i | 3% | 16% | 14%
CC(C)c1oc(=O)cc2c1[C@@H](O)[C@H]1OC(=O)[C@@]3(C)CC[C@@H](O)[C@@]2(C)C13 (stereo partly specified) | i | 2µM* | 7.3µM* | -25% | u | u
O=C(c1ccco1)N1CCN(c2nc(C3CC3)nc3sc4c(c23)CCCC4)CC1 | 21µM* | u | i | -54% | u | u
CN(C)C(=O)O/N=C(\N)COc1ccc(C(C)(C)C)cc1 | u | u | i | -98% | 12µM* | 21µM*
CCCCn1c(=O)c(C(=O)Nc2ccccc2)c(O)c2ccccc21 | 13µM* | 22% | i | -9% | 9% | 14%
CCCCNC(=O)c1c(N)n(CCCOC)c2nc3ccccc3nc12 | 18µM* | -15% | i | -13% | u | u
CCCCCn1c(NC(=O)c2ccco2)c(C(=O)OCC)c2nc3ccccc3nc21 | i | 20µM* | i | 16µM* | 9.2µM* | 12µM*
CCOc1cc2c(cc1OCC)-n1cccc1C(c1ccc(F)cc1)NC2 (stereo unspecified) | i | u | i | -35% | -16% | -8%
CC(=O)O[C@H]1[C@H]2O[C@]23[C@@H]2CC[C@]4(O)C[C@@H](O)CC[C@]4(C)C2CC[C@]3(C)[C@H]1c1ccc(=O)oc1 (stereo partly specified) | i | 3.5µM* | u | -60% | 0.82µM* | 0.015µM*
N/C(Cc1ccc(Cl)cc1)=N\OC(=O)c1cccc2ccccc12 | i | 8% | i | -29% | u | u
CCOC(=O)c1ccc(NC(=O)Nc2ccc3c(c2)OCCO3)cc1 | 15µM* | 39% | u | -48% | u | u
CC(C)NCC(O)c1ccc(C2CCCC2)cc1 (stereo unspecified) | 23µM* | -2% | i | -25% | u | -22%
SMILES | KB-V1 cytotox | TGFb SMAD3 inh | KB-3-1 tox | HepG2 tox | HT1080NT lethal | HT1080 IDH1KD tx
C[C@]12CC[C@@H](O)CC1=CCC1C2CC[C@@]2(C)C1CC[C@@H]2N (stereo partly specified) | i | 3% | i | 3% | 7% | 14%
Cc1ccccc1Cn1cccc(C(=O)Nc2nc3ccccc3s2)c1=O | i | -1% | i | -19% | x | x
Cc1ccc(S(=O)(=O)N(CC(=O)NCCSc2ccc(Cl)cc2)c2ccccc2C)cc1 | u | u | u | -11% | x | x
O=C(CN1CCCCC1)c1ccccc1 | i | u | i | -16% | x | x
Cc1cccc(CN2C(=O)CN=C(c3ccccc3)c3ccccc32)c1 | x | -23% | x | -1% | x | x
OC[C@H]1OC(O)C[C@@H](O)[C@@H]1O (stereo partly specified) | i | -16% | i | -1% | u | 17%
CN(N=O)c1cc(O)ccc1O | x | u | x | -93% | x | x
CCc1ccc(-c2cc(C(F)(F)F)n3nc(C(=O)Nc4c(C)nn(Cc5ccc(F)cc5)c4C)cc3n2)s1 | u | u | u | 1% | 6% | u
O=C(CN1CCN(C(=O)CNC(=O)c2ccc(-c3ccccc3)cc2)CC1)Nc1ccccc1Cl | 8.2µM* | -9% | u | -26% | u | u
C=Cc1ccc(Cn2c(C)c(CNCCc3cc(OC)ccc3OC)c(C(=O)O)c2C)cc1 | i | 0% | i | -20% | x | x
COc1cccc(-n2c(-c3ccoc3)nc3ccccc3c2=O)c1 | 15µM* | -1% | i | 10% | 5% | 1%
NC(N)=N/N=C/c1ccc(N(c2ccccc2)c2ccccc2)cc1 | i | 13µM* | i | 7.9µM* | u | u
CC(C)OP(=O)(OC(C)C)C(O)c1ccc2c(c1)OCO2 (stereo unspecified) | i | 10% | i | 17% | 4% | 19%
O=C(O)c1cc(Oc2ccc(C(F)(F)F)cc2Cl)ccc1[N+](=O)[O-] | i | 3% | i | 4% | 10% | -1%
